In all, about 5,500 compounds went through this assay and about 2,000 (36%) were called active. Another 18% or so got no clear call; they are omitted. This is one part of the list. Values without a mark were called inactive. Cut-off read from the data, not from the text of the source: active = normalized growth mostly below about 0.91 (no sharp cut-off); inconclusive = no clear call, values can overlap the other calls; inactive = mostly above about 0.92.
Test: chemical genetic growth profiling, strain panel (AID 1159580);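 note: tested at 20 µM; growth read once vehicle control cultures reached saturation at 30 °C; 1 = growth at the plate median or of vehicle wells; lower values mean less growth of the strain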
Details: S. cerevisiae deletion strains, growth OD
[1] = locus YHR030C, strain SLT2, stronger effect = lower value
[2] = locus YHR079C, strain IRE1, stronger effect = lower value
[3] = locus YJL095W, strain BCK1, stronger effect = lower value
[4] = locus YJR066W, strain TOR1, stronger effect = lower value
[5] = locus YLR113W, strain HOG1, stronger effect = lower value
[6] = locus YNL183C, strain NPR1, stronger effect = lower value
[7] = locus YOR231W, strain MKK1, stronger effect = lower value
[8] = locus YPL256C, strain CLN2, stronger effect = lower value

CC(C)Cc1ccc(C(C)C(=O)Nc2nn(C)c3ccccc23)cc1 (configuration not stated)
normalized growth (locus YAR019C, strain CDC15, stronger effect = lower value): 0.993
normalized growth (locus YBL105C, strain PKC1, stronger effect = lower value): 0.986
normalized growth (locus YBR135W, strain CKS1, stronger effect = lower value): 0.974
normalized growth (locus YBR136W, strain MEC1, stronger effect = lower value): 0.99
normalized growth (locus YBR160W, strain CDC28, stronger effect = lower value): 0.984
normalized growth (locus YDL017W, strain CDC7, stronger effect = lower value): 0.967
normalized growth (locus YDL028C, strain MPS1, stronger effect = lower value): 0.997
normalized growth (locus YDL101C, strain DUN1, stronger effect = lower value): 0.993
normalized growth (locus YDL108W, strain KIN28, stronger effect = lower value): 0.992
normalized growth (locus YDL132W, strain cdc53, stronger effect = lower value): 0.998
normalized growth (locus YDL214C, strain PRR2, stronger effect = lower value): 0.931
normalized growth (locus YDR054C, strain cdc34, stronger effect = lower value): 0.968
normalized growth (locus YDR226W, strain ADK1, stronger effect = lower value): 0.991
normalized growth (locus YDR477W, strain SNF1, stronger effect = lower value): 0.932
normalized growth (locus YER123W, strain YCK3, stronger effect = lower value): 0.922
normalized growth (locus YER133W, strain GLC7, stronger effect = lower value): 0.945
normalized growth (locus YFL009W, strain cdc4, stronger effect = lower value): 0.985
normalized growth (locus YFL029C, strain CAK1, stronger effect = lower value): 0.994
normalized growth (locus YFR003C, strain YPI1, stronger effect = lower value): 0.993
normalized growth (locus YFR019W, strain FAB1, stronger effect = lower value): 0.962
normalized growth (locus YFR028C, strain CDC14, stronger effect = lower value): 0.988
normalized growth (locus YGR040W, strain KSS1, stronger effect = lower value): 0.915
normalized growth (locus YGR052W, strain FMP48, stronger effect = lower value): 0.983
normalized growth (locus YGR092W, strain DBF2, stronger effect = lower value): 0.931
normalized growth [1]: 0.944
normalized growth [2]: 0.945
normalized growth (locus YHR082C, strain KSP1, stronger effect = lower value): 0.94
normalized growth (locus YHR205W, strain SCH9, stronger effect = lower value): 0.909
normalized growth (locus YIL147C, strain SLN1, stronger effect = lower value): 0.989
normalized growth [3]: 0.965
normalized growth (locus YJL128C, strain PBS2, stronger effect = lower value): 0.948
normalized growth (locus YJL157C, strain FAR1, stronger effect = lower value): 0.942
normalized growth (locus YJR016C, strain ILV3, stronger effect = lower value): 0.99
normalized growth (locus YJR066W, strain TOR1 (second series), stronger effect = lower value): 0.902
normalized growth [4]: 0.982
normalized growth (locus YKL048C, strain ELM1, stronger effect = lower value): 0.965
normalized growth (locus YKL067W, strain YNK1, stronger effect = lower value): 0.939
normalized growth (locus YKL101W, strain HSL1, stronger effect = lower value): 0.933
normalized growth (locus YKL193C, strain SDS22, stronger effect = lower value): 0.975
normalized growth (locus YKL203C, strain TOR2, stronger effect = lower value): 0.981
normalized growth [5]: 0.855 (active)
normalized growth (locus YLR133W, strain CKI1, stronger effect = lower value): 0.93
normalized growth (locus YLR403W, strain SFP1, stronger effect = lower value): 0.772
normalized growth (locus YML070W, strain DAK1, stronger effect = lower value): 0.918
normalized growth (locus YMR001C, strain CDC5, stronger effect = lower value): 0.973
normalized growth (locus YMR205C, strain PFK2 (second series), stronger effect = lower value): 0.928
normalized growth (locus YMR277W, strain FCP1, stronger effect = lower value): 0.975
normalized growth (locus YNL006W, strain LST8, stronger effect = lower value): 0.993
normalized growth (locus YNL020C, strain ARK1, stronger effect = lower value): 0.935
normalized growth (locus YNL161W, strain CBK1, stronger effect = lower value): 0.991
normalized growth [6]: 0.927
normalized growth (locus YNL207W, strain RIO2, stronger effect = lower value): 0.976
normalized growth (locus YNL222W, strain SSU72, stronger effect = lower value): 0.99
normalized growth (locus YNL307C, strain MCK1 (second series), stronger effect = lower value): 0.944
normalized growth (locus YOL078W, strain AVO1, stronger effect = lower value): 0.987
normalized growth (locus YOL136C, strain PFK27, stronger effect = lower value): 0.916
normalized growth (locus YOR061W, strain CKA2, stronger effect = lower value): 0.938
normalized growth (locus YOR119C, strain RIO1, stronger effect = lower value): 0.988
normalized growth [7]: 0.896
normalized growth (locus YOR329C, strain SCD5, stronger effect = lower value): 0.99
normalized growth (locus YPL031C, strain PHO85, stronger effect = lower value): 0.941
normalized growth (locus YPL153C, strain RAD53, stronger effect = lower value): 0.934
normalized growth (locus YPL204W, strain HRR25, stronger effect = lower value): 0.906
normalized growth (locus YPL209C, strain IPL1, stronger effect = lower value): 0.982
normalized growth [8]: 0.88
normalized growth (locus YPR025C, strain CCL1, stronger effect = lower value): 0.986
normalized growth (locus YPR106W, strain ISR1, stronger effect = lower value): 0.979
normalized growth (locus YPR111W, strain DBF20, stronger effect = lower value): 0.955
normalized growth (strain NNK1, stronger effect = lower value): 0.98
normalized growth (strain TSCII, stronger effect = lower value): 0.992

CN1C2CCC1CC(NC(=O)c1nn(C)c3ccccc13)C2 (configuration not stated)
normalized growth (locus YAL013W, strain DEP1, stronger effect = lower value): 1.02
normalized growth (locus YAL040C, strain CLN3, stronger effect = lower value): 1.01
normalized growth (locus YCL061C, strain MRC1 (second series), stronger effect = lower value): 1.01
normalized growth (locus YDR150W, strain NUM1, stronger effect = lower value): 1
normalized growth (locus YDR363W, strain ESC2, stronger effect = lower value): 1
normalized growth (locus YER002W, strain NOP16, stronger effect = lower value): 0.992
normalized growth (locus YJR075W, strain HOC1, stronger effect = lower value): 1.01
normalized growth (locus YMR263W, strain SAP30, stronger effect = lower value): 0.999
normalized growth (locus YNL128W, strain TEP1, stronger effect = lower value): 0.987
normalized growth (locus YNL153C, strain GIM3, stronger effect = lower value): 0.999
normalized growth (locus YNL175C, strain NOP13, stronger effect = lower value): 1.01
normalized growth (locus YNL197C, strain WHI3, stronger effect = lower value): 1.01
normalized growth (locus YNL224C, strain SQS1, stronger effect = lower value): 1
normalized growth (locus YOR083W, strain WHI5 (second series), stronger effect = lower value): 1.02

CN1[C@@H]2CC[C@@H]1CC(O)C2 (some centres not stated)
normalized growth [1]: 1.03
normalized growth [2]: 1.04
normalized growth [3]: 1.05
normalized growth [4]: 0.983
normalized growth [5]: 0.98
normalized growth [6]: 0.986
normalized growth [7]: 1.01
normalized growth [8]: 1.06

CCN1C[C@]2(OC(=O)c3ccccc3NC(C)=O)CCC(OC)[C@]34C1[C@H](CC23)[C@@]1(O)CC(OC)[C@H]2CC4C1(O)[C@H]2OC (some centres not stated)
normalized growth (locus YAL021C, strain ccr4, stronger effect = lower value): 0.966
normalized growth (locus YAL026C, strain drs2, stronger effect = lower value): 0.981
normalized growth (locus YAL030W, strain snc1, stronger effect = lower value): 0.977
normalized growth (locus YBL061C, strain skt5, stronger effect = lower value): 0.971
normalized growth (locus YBR009C, strain hhf1, stronger effect = lower value): 0.985
normalized growth (locus YBR023C, strain chs3, stronger effect = lower value): 0.977
normalized growth (locus YBR171W, strain sec66, stronger effect = lower value): 0.96
normalized growth (locus YBR231C, strain swc5, stronger effect = lower value): 0.972
normalized growth (locus YBR279W, strain paf1, stronger effect = lower value): 0.979
normalized growth (locus YCL011C, strain gbp2, stronger effect = lower value): 0.947
normalized growth (locus YCL016C, strain dcc1, stronger effect = lower value): 0.971
normalized growth (locus YCL061C, strain MRC1, stronger effect = lower value): 1
normalized growth (locus YCL069W, strain vba3, stronger effect = lower value): 0.955
normalized growth (locus YCR088W, strain abp1, stronger effect = lower value): 0.946
normalized growth (locus YDL005C, strain med2, stronger effect = lower value): 0.948
normalized growth (locus YDL040C, strain nat1, stronger effect = lower value): 0.969
normalized growth (locus YDR001C, strain nth1, stronger effect = lower value): 0.977
normalized growth (locus YDR069C, strain doa4, stronger effect = lower value): 0.953
normalized growth (locus YDR137W, strain rgp1, stronger effect = lower value): 1.02
normalized growth (locus YDR159W, strain sac3, stronger effect = lower value): 0.979
normalized growth (locus YDR195W, strain ref2): 0.963
normalized growth (locus YDR297W, strain sur2, stronger effect = lower value): 0.967
normalized growth (locus YDR334W, strain swr1, stronger effect = lower value): 0.974
normalized growth (locus YDR335W, strain msn5, stronger effect = lower value): 0.958
normalized growth (locus YDR392W, strain spt3, stronger effect = lower value): 0.921
normalized growth (locus YEL003W, strain gim4, stronger effect = lower value): 0.98
normalized growth (locus YEL037C, strain rad23, stronger effect = lower value): 0.958
normalized growth (locus YEL061C, strain CIN8 (second series), stronger effect = lower value): 0.963
normalized growth (locus YER015W, strain faa2, stronger effect = lower value): 0.974
normalized growth (locus YER016W, strain bim1, stronger effect = lower value): 0.979
normalized growth (locus YER111C, strain swi4, stronger effect = lower value): 0.986
normalized growth (locus YER155C, strain BEM2 (second series), stronger effect = lower value): 0.974
normalized growth (locus YFR010W, strain ubp6, stronger effect = lower value): 0.975
normalized growth (locus YGL167C, strain pmr1, stronger effect = lower value): 0.974
normalized growth (locus YGL173C, strain kem1, stronger effect = lower value): 0.972
normalized growth (locus YGL227W, strain vid30, stronger effect = lower value): 0.956
normalized growth (locus YGL240W, strain doc1, stronger effect = lower value): 0.973
normalized growth (locus YGL253W, strain hxk2, stronger effect = lower value): 0.963
normalized growth (locus YHR013C, strain ard1, stronger effect = lower value): 0.969
normalized growth (locus YHR027C, strain rpn1, stronger effect = lower value): 0.992
normalized growth [1]: 0.976
normalized growth [2]: 0.98
normalized growth (locus YHR142W, strain chs7, stronger effect = lower value): 0.95
normalized growth (locus YJL092W, strain hpr5, stronger effect = lower value): 0.953
normalized growth (locus YJL095W, strain BCK1 (second series), stronger effect = lower value): 0.974
normalized growth [3]: 0.97
normalized growth (locus YJL115W, strain asf1, stronger effect = lower value): 0.973
normalized growth (locus YJL129C, strain trk1, stronger effect = lower value): 0.961
normalized growth (locus YJL154C, strain vps35, stronger effect = lower value): 0.952
normalized growth (locus YJL164C, strain tpk1, stronger effect = lower value): 0.983
normalized growth (locus YJL166W, strain qcr8, stronger effect = lower value): 0.979
normalized growth (locus YJL187C, strain SWE1, stronger effect = lower value): 0.987
normalized growth [4]: 0.975
normalized growth (locus YKL160W, strain elf1, stronger effect = lower value): 0.979
normalized growth (locus YKR026C, strain gcn3, stronger effect = lower value): 0.975
normalized growth (locus YKR091W, strain srl3, stronger effect = lower value): 0.979
normalized growth (locus YLL001W, strain dnm1, stronger effect = lower value): 0.993
normalized growth (locus YLL026W, stronger effect = lower value): 0.984
normalized growth (locus YLL041C, strain sdh2, stronger effect = lower value): 0.978
normalized growth (locus YLR027C, strain aat2, stronger effect = lower value): 0.967
normalized growth [5]: 0.969
normalized growth (locus YLR221C, strain rsa3, stronger effect = lower value): 0.976
normalized growth (locus YLR258W, strain gsy2, stronger effect = lower value): 0.974
normalized growth (locus YLR262C, strain YPT6 (second series), stronger effect = lower value): 1.04
normalized growth (locus YLR320W, strain mms22, stronger effect = lower value): 0.983
normalized growth (locus YLR342W, strain FKS1, stronger effect = lower value): 0.961
normalized growth (locus YLR357W, strain rsc2, stronger effect = lower value): 0.945
normalized growth (locus YLR370C, strain arc18, stronger effect = lower value): 0.973
normalized growth (locus YLR384C, strain iki3, stronger effect = lower value): 0.959
normalized growth (locus YML120C, strain ndi1, stronger effect = lower value): 0.974
normalized growth (locus YMR058W, strain fet3, stronger effect = lower value): 0.989
normalized growth (locus YMR125W, strain sto1, stronger effect = lower value): 0.953
normalized growth (locus YMR129W, stronger effect = lower value): 0.98
normalized growth (locus YMR205C, strain PFK2, stronger effect = lower value): 0.993
normalized growth (locus YMR231W, strain pep5, stronger effect = lower value): 0.953
normalized growth (locus YNL071W, strain lat1, stronger effect = lower value): 0.956
normalized growth [6]: 0.905
normalized growth (locus YNL209W, strain ssb2, stronger effect = lower value): 0.974
normalized growth (locus YNL248C, strain rpa49, stronger effect = lower value): 0.98
normalized growth (locus YNL322C, strain KRE1 (second series), stronger effect = lower value): 0.972
normalized growth (locus YNR049C, strain mso1, stronger effect = lower value): 0.979
normalized growth (locus YOR001W, strain rrp6, stronger effect = lower value): 0.961
normalized growth (locus YOR070C, strain gyp1, stronger effect = lower value): 0.964
normalized growth (locus YOR080W, strain dia2, stronger effect = lower value): 0.97
normalized growth (locus YOR083W, strain WHI5, stronger effect = lower value): 0.973
normalized growth (locus YOR106W, strain vam3, stronger effect = lower value): 0.959
normalized growth [7]: 0.978
normalized growth (locus YOR265W, strain rbl2, stronger effect = lower value): 0.982
normalized growth (locus YOR270C, strain vph1, stronger effect = lower value): 0.975
normalized growth (locus YOR290C, strain snf2, stronger effect = lower value): 0.986
normalized growth (locus YPL051W, strain arl3, stronger effect = lower value): 0.979
normalized growth (locus YPL078C, strain atp4, stronger effect = lower value): 0.971
normalized growth (locus YPL106C, strain sse1, stronger effect = lower value): 0.923
normalized growth (locus YPL240C, strain hsp82, stronger effect = lower value): 0.963
normalized growth [8]: 0.956

Source: PubChem BioAssay AID1159580 (chemical genetic matrix, 2015)
